Source: PubChem BioAssay (EPA / NIEHS)
The source made the active and inactive calls. Rule for the calls: active = hit-call score of the fitted dose curve at least 0.9, where 1 is the maximum; inactive = score below 0.9.

Tests used:
[1] = read-out: Macrophage colony-stimulating factor (MCSF), CSF1 (gene 1435); test: BSK_hDFCGF_MCSF: BioMAP Diversity Plus: hDFCGF Assay for Macrophage colony-stimulating factor (MCSF) Biomarker Activity (AID 2283060); details: primary human foreskin fibroblasts; actives raise or lower the signal
In short: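 M-CSF levels, determined by ELISA, are taken at 24 h after dosing human skin fibroblasts. Responses in either direction are fitted with DMSO serving as the baseline.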

[2] = BSK_hDFCGF_SRB: Viability Assessment in the BioMAP Diversity Plus: hDFCGF Assay (AID 2283061); details: primary human foreskin fibroblasts;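 note: cells exposed to compound for 24 h before the read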
In short: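 Cells were dosed with test chemical, cultured 24 h, fixed with 10% TCA, then stained with 0.1% SRB and read at 560 nm. The fibroblasts were human foreskin primary cells, and DMSO served as baseline.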

[3] = read-out: TIMP metallopeptidase inhibitor 1 (TIMP1), TIMP1 (gene 7076); test: BSK_hDFCGF_TIMP1: BioMAP Diversity Plus: hDFCGF Assay for TIMP metallopeptidase inhibitor 1 (TIMP1) Biomarker Activity (AID 2283062); details: primary human foreskin fibroblasts; actives raise or lower the signal
In short: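 Fibroblasts from human foreskin are treated with test chemical and harvested at 24 h. TIMP-1 is quantified by ELISA, and gain or loss of signal is scored against DMSO.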

[4] = read-out: Monokine induced gamma interferon (MIG), CXCL9 (gene 4283); test: BSK_hDFCGF_MIG: BioMAP Diversity Plus: hDFCGF Assay for Monokine induced gamma interferon (MIG) Biomarker Activity (AID 2283063); details: primary human foreskin fibroblasts; actives raise or lower the signal
In short: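 MIG signal, determined by ELISA, reflects 24 h chemical exposure of human skin primary fibroblasts. DMSO serves as negative control and baseline.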

[5] = read-out: Matrix Metallopeptidase 1 (MMP1), MMP1 (gene 4312); test: BSK_hDFCGF_MMP1: BioMAP Diversity Plus: hDFCGF Assay for Matrix Metallopeptidase 1 (MMP1) Biomarker Activity (AID 2283064); details: primary human foreskin fibroblasts; actives raise or lower the signal
In short: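 Primary human foreskin fibroblasts in the hDFCGF system were dosed with test chemical, and MMP1 was measured by ELISA 24 h later. Values come from bidirectional curve fitting against the DMSO baseline.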

[6] = read-out: Vascular cell adhesion molecule 1 (VCAM1), VCAM1 (gene 7412); test: BSK_hDFCGF_VCAM1: BioMAP Diversity Plus: hDFCGF Assay for Vascular cell adhesion molecule 1 (VCAM1) Biomarker Activity (AID 2283065); details: primary human foreskin fibroblasts; actives raise or lower the signal;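 for AC50: VCAM-1 protein level quantified by ELISA after 24 h chemical exposure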
In short: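 Cells are dosed, cultured for 24 h, then VCAM-1 is quantified by ELISA; signal increases and decreases are both fitted relative to DMSO.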

[7] = read-out: Plasminogen activator inhibitor-1 (PAI1), SERPINE1 (gene 5054); test: BSK_hDFCGF_PAI1: BioMAP Diversity Plus: hDFCGF Assay for Plasminogen activator inhibitor-1 (PAI1) Biomarker Activity (AID 2283066); details: primary human foreskin fibroblasts; actives raise or lower the signal
In short: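 Human foreskin fibroblasts in the hDFCGF system were dosed with compound for 24 h; PAI-1 was quantified by ELISA. Bidirectional curve fitting used DMSO as negative control and baseline.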

[8] = read-out: Intercellular Adhesion Molecule 1 (ICAM1), ICAM1 (gene 3383); test: BSK_KF3CT_ICAM1: BioMAP Diversity Plus: KF3CT Assay for Intercellular Adhesion Molecule 1 (ICAM1) Biomarker Activity (AID 2283067); details: primary human keratinocytes with fibroblasts; actives raise or lower the signal
In short: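 Dose the keratinocyte/fibroblast co-culture, wait 24 h, measure ICAM-1 by ELISA, then fit increases or decreases against DMSO. Cytotoxicity is checked in parallel cultures by SRB total-protein staining.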

[9] = read-out: Interferon-gamma inducible Protein 10 (IP10), CXCL10 (gene 3627); test: BSK_KF3CT_IP10: BioMAP Diversity Plus: KF3CT Assay for Interferon-gamma inducible Protein 10 (IP10) Biomarker Activity (AID 2283068); details: primary human keratinocytes with fibroblasts; actives raise or lower the signal
In short: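 ELISA read-out of IP-10 after 24 h chemical dosing of human skin primary co-culture (keratinocytes, foreskin fibroblasts). Gain or loss of signal relative to DMSO, bidirectional curve fit.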

[10] = BSK_KF3CT_SRB: Viability Assessment in the BioMAP Diversity Plus: KF3CT Assay (AID 2283069); details: primary human keratinocytes with fibroblasts
In short: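 Human primary keratinocyte plus foreskin fibroblast co-culture exposed to chemicals for 24 h. Total protein measured by 0.1% sulforhodamine B staining after 10% TCA fixation, read at 560 nm; bidirectional fitting versus DMSO baseline.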

[11] = read-out: Interleukin-1 alpha (IL1a), IL1A (gene 3552); test: BSK_KF3CT_IL1a: BioMAP Diversity Plus: KF3CT Assay for Interleukin-1 alpha (IL1a) Biomarker Activity (AID 2283070); details: primary human keratinocytes with fibroblasts; actives raise or lower the signal
In short: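 Human keratinocyte plus foreskin fibroblast primary co-culture, sampled 24 h after chemical dosing. IL-1a measured by ELISA; responses fitted bidirectionally against DMSO baseline (negative control), so gain or loss of signal both count.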

[12] = read-out: TIMP metallopeptidase inhibitor 2 (TIMP2), TIMP2 (gene 7077); test: BSK_KF3CT_TIMP2: BioMAP Diversity Plus: KF3CT Assay for TIMP metallopeptidase inhibitor 2 (TIMP2) Biomarker Activity (AID 2283071); details: primary human keratinocytes with fibroblasts; actives raise or lower the signal
In short: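 Human primary keratinocyte/foreskin fibroblast co-culture dosed with chemical and sampled at 24 h. TIMP-2 levels quantified by ELISA; bidirectional fitting against DMSO negative control as baseline.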

[13] = read-out: Transforming growth factor beta 1 (TGFb1), TGFB1 (gene 7040); test: BSK_KF3CT_TGFb1: BioMAP Diversity Plus: KF3CT Assay for Transforming growth factor beta 1 (TGFb1) Biomarker Activity (AID 2283072); details: primary human keratinocytes with fibroblasts; actives raise or lower the signal
In short: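 Human keratinocyte plus foreskin fibroblast primary co-culture, dosed with chemical for 24 h. TGF-b1 quantified by ELISA. Activity fitted bidirectionally against DMSO negative control as baseline.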

[14] = read-out: C-C motif chemokine 2 (Homo sapiens) (UniProt P13500); test: BSK_KF3CT_MCP1: BioMAP Diversity Plus: KF3CT Assay for Monocyte Chemoattractant Protein 1 (MCP1/CCL2) Biomarker Activity (AID 2283073); details: primary human keratinocytes with fibroblasts; actives raise or lower the signal
In short: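 Keratinocytes and foreskin fibroblasts were co-cultured, dosed with chemical, and sampled 24 h later. MCP-1 was quantified by ELISA, and the endpoint was analyzed with bidirectional fitting using DMSO as negative control.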

[15] = read-out: Matrix Metallopeptidase 9 (MMP9), MMP9 (gene 4318); test: BSK_KF3CT_MMP9: BioMAP Diversity Plus: KF3CT Assay for Matrix Metallopeptidase 9 (MMP9) Biomarker Activity (AID 2283074); details: primary human keratinocytes with fibroblasts; actives raise or lower the signal;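 for AC50: MMP9 protein level quantified by ELISA in the co-culture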
In short: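 Keratinocyte plus foreskin fibroblast human primary skin co-culture was dosed with chemical and MMP-9 was quantified by ELISA 24 h later. Bidirectional curve fitting used DMSO as negative control and activity baseline.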

[16] = read-out: urokinase plasminogen activator (uPA), PLAU (gene 5328); test: BSK_KF3CT_uPA: BioMAP Diversity Plus: KF3CT Assay for urokinase plasminogen activator (uPA) Biomarker Activity (AID 2283075); details: primary human keratinocytes with fibroblasts; actives raise or lower the signal
In short: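 Human keratinocyte plus foreskin fibroblast primary co-culture exposed to chemical for 24 h. uPA levels were quantified by ELISA, and activity was fitted bidirectionally against a DMSO negative-control baseline.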

CD40, CD40 (gene 958) = test: BSK_LPS_CD40: BioMAP Diversity Plus: LPS Assay for CD40 Biomarker Activity (AID 2283076); details: primary human HUVEC with PBMC; actives raise or lower the signal
In short: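 CD40 signal, measured by ELISA, is fitted in both directions relative to DMSO vehicle. The system is an LPS-driven human vascular primary co-culture of endothelial cells and PBMC, sampled 24 h after compound addition.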

[17] = read-out: E-selectin (Homo sapiens) (UniProt P16581); test: BSK_LPS_Eselectin: BioMAP Diversity Plus: LPS Assay for Eselectin Biomarker Activity (AID 2283077); details: primary human HUVEC with PBMC; actives raise or lower the signal
In short: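 Signal of E-selectin, detected by ELISA, served as the endpoint; cells were umbilical vein endothelium with PBMC, read 24 h after treatment. DMSO defined baseline, and both increases and decreases were fitted.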

[18] = read-out: Interleukin-8 (IL8), CXCL8 (gene 3576); test: BSK_LPS_IL8: BioMAP Diversity Plus: LPS Assay for Interleukin-8 (IL8) Biomarker Activity (AID 2283078); details: primary human HUVEC with PBMC; actives raise or lower the signal
In short: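 Endothelial cells and PBMC from human donors are co-cultured, treated with chemicals and LPS, then assayed for IL-8 by ELISA after 24 h. Parallel SRB staining (0.1% SRB after 10% TCA fixation, 560 nm) flags cytotoxicity.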

[19] = BSK_LPS_SRB: Viability Assessment in the BioMAP Diversity Plus: LPS Assay (AID 2283079); details: primary human HUVEC with PBMC;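 note: total protein by sulforhodamine B absorbance as a cytotoxicity measure; measured one day after compound addition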
In short: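 Overt cytotoxicity was gauged by sulforhodamine B total-protein staining in a primary human vascular endothelial and mononuclear cell co-culture 24 h post-dosing. Activity was fitted in both directions relative to DMSO.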

Measured: AC50

E-selectin (Homo sapiens), sequence (P16581 whole entry, looked up): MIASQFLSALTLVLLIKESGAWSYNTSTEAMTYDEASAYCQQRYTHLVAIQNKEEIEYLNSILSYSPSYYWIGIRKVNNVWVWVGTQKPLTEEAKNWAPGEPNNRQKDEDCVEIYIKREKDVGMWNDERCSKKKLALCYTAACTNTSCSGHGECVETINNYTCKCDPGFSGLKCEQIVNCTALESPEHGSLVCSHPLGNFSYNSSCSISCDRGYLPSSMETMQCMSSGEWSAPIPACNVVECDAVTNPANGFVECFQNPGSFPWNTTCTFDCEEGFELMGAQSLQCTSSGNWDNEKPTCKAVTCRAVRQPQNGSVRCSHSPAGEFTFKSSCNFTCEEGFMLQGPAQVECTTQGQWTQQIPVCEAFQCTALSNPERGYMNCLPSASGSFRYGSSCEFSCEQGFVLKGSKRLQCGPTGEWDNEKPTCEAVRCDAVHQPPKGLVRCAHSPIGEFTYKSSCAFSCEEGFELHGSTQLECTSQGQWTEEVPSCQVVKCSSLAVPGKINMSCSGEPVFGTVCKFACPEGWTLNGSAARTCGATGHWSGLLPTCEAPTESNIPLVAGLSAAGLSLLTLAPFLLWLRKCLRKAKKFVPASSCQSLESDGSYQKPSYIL

CCc1cccc(CC)c1N(COC)C(=O)CCl
active: [1] 18.9 µM | [2] 24 µM | [4] 10.1 µM | [6] 8.35 µM | [15] 20 µM | CD40, CD40 (gene 958) 13.8 µM | [17] 33.8 µM | [19] 3.97 µM
inactive: all other assays above

Nc1c(Cl)cc([N+](=O)[O-])cc1Cl
active: [5] 4.71 µM
not listed: [17]
inactive: all other assays above

Cc1nn(-c2cc(NS(C)(=O)=O)c(Cl)cc2Cl)c(=O)n1C(F)F
not listed: [4]
inactive: all other assays above

N#CSCSC#N
inactive: [3]
active: [1] 1.93 µM | [2] 0.66 µM | [4] 1.78 µM | [5] 3.17 µM | [6] 1.71 µM | [7] 2.32 µM | [8] 5.57 µM | [9] 8.38 µM | [10] 4.78 µM | [11] 8.09 µM | [12] 5.72 µM | [13] 5.17 µM | [14] 5.31 µM | [15] 6.04 µM | [16] 6.91 µM | CD40, CD40 (gene 958) 5.33 µM | [17] 6.28 µM | [18] 5.94 µM | [19] 5.37 µM

CCCSP(=O)(OCC)SCCC
not listed: [17]
inactive: all other assays above

CCOC(=O)COc1cc(-c2nn(C)c(OC(F)F)c2Cl)c(F)cc1Cl
active: [5] 0.148 µM
not listed: [8] | [17]
inactive: all other assays above

CCOP(=S)(OCC)OC(Cl)C(Cl)(Cl)Cl (stereo unspecified)
active: [1] 31.8 µM | [6] 29.4 µM | [10] 26.7 µM
not listed: [8]
inactive: all other assays above

C#CC(C)(C)NC(=O)c1cc(Cl)cc(Cl)c1
not listed: [8] | [17]
inactive: all other assays above

CNc1cnn(-c2cccc(C(F)(F)F)c2)c(=O)c1Cl
inactive: all assays above

Cc1ccn2nc(S(=O)(=O)Nc3c(F)cccc3F)nc2n1
active: [19] 1.06 µM
not listed: [8] | [17]
inactive: all other assays above

CCc1cccc(C)c1N(C(=O)CCl)C(C)COC (stereo unspecified)
active: [9] 33.2 µM | CD40, CD40 (gene 958) 17.5 µM
not listed: [7] | [8] | [17]
inactive: all other assays above

CCCCSP(=O)(SCCCC)SCCCC
active: [1] 14.6 µM | CD40, CD40 (gene 958) 31.8 µM | [18] 27.1 µM | [19] 16 µM
not listed: [17]
inactive: all other assays above
